# Bioassay records from PubChem.
# Mac1 fbg inh: inhibitors of human CD11b/CD18 binding to fibrinogen | K562 CD11b/CD18 adhesion to fibrinogen, ATPlite luminescence; Mn2+ added to activate the integrin | inhibition, % at 10 µM | actives 0.54% (n = 93,000) | P05107+P11215;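 active = primary inhibition of 50% or more at 10 µM, then 40% or more on retest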
# ERa coact pot: ER-alpha (human) coactivator binding potentiation | P03372 | TR-FRET ERalpha-LBD/SRC-Cy5 coactivator binding, 2 h; 100 = basal binding, no effect | coactivator binding (% of control), % at 25.6 µM | actives 1.3% (n = 86,000) | AID 639; in the data active = activity above about 200%;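 also: binding measured in presence of low estradiol as agonist stimulus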
# Target sequence (P03372 whole entry, looked up, the tested form may be a part): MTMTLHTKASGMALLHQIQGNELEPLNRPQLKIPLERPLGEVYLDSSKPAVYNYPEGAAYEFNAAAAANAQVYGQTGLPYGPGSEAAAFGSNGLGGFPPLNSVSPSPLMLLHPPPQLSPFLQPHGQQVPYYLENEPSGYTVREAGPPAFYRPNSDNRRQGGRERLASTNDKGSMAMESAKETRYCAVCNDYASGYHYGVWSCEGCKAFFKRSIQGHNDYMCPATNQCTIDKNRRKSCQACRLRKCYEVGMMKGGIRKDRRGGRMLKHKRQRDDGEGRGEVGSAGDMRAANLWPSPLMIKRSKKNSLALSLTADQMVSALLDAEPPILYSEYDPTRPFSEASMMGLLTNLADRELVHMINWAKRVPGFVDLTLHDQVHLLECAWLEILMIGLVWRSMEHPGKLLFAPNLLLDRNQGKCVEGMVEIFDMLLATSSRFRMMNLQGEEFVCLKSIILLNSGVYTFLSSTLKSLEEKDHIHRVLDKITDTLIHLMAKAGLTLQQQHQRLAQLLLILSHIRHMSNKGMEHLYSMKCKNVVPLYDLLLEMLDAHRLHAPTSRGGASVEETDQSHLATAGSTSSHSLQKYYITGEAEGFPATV
# ERb SRC1 inh: blocks coactivator binding to human estrogen receptor beta; Q92731; TR-FRET ER-beta LBD / SRC1-Cy5 peptide binding; receptor agonist-loaded with 1 µM estradiol; inhibition, % at 25.6 µM; actives 1.3% (n = 86,000); AID 633;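 active = compounds whose percent inhibition of the receptor-coactivator binding signal exceeds about 50% in the single-dose screen, limit read from the data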
# ERa SRC1 inh: blocks coactivator binding to human estrogen receptor alpha | P03372 | TR-FRET ER-alpha LBD / SRC-1 peptide, estradiol-bound | inhibition, % at 25.6 µM | actives 1.7% (n = 86,000); in the data active = inhibition above about 50%
# Mac1 fbg enh: enhancers of human CD11b/CD18 binding to fibrinogen | P05107+P11215 | K562 CD11b/CD18 adhesion to fibrinogen, ATPlite luminescence | activation, % at 10 µM | actives 0.07% (n = 93,000);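 active = 10 µM primary screen giving 50% or more activity, confirmed by 40% or more on retest at that dose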
# A number is an active result; i = inactive; nt = no result shown; [ ] = remark or other dose. Only some compounds are listed: those with a hit (about 3.1% of all), similar ones and a draw of the others.
SMILES,Mac1 fbg inh,ERa coact pot,ERb SRC1 inh,ERa SRC1 inh,Mac1 fbg enh
CCn1c(CSCc2ccc(F)cc2)nnc1SCC(=O)N1CCN(c2ccccc2)CC1,i,nt,nt,nt,i
COn1c(SC2CCCCC2)nc2ccccc2c1=O,i,i,i,i,i
Cc1ccc(C(=O)CSc2nnc(-c3ccc4[nH]c(C)c(C)c4c3)o2)cc1C,i,nt,nt,nt,i
COc1cc(C(=O)OCC(=O)Nc2c(F)c(F)c(F)c(F)c2F)cc(OC)c1OC,i,i,i,58,i
O=C(NC1CCSC1=O)c1cccc(C(=O)NC2CCSC2=O)c1 (centres undefined),i,208,i,i,i
c1ccc(-c2nc(N3CCCCCC3)nc(-n3ccnc3)n2)cc1,nt,i,i,i,nt
CCOC(=O)c1ccc(NC(=S)Nc2ccccn2)cc1,i,nt,nt,nt,i
CC(C)N(C(=O)C(F)(F)F)C(C(=O)NC1CCCCC1)c1ccncc1 (centres undefined),nt,i,i,i,nt
CCOc1ccc(N2C(=O)CC(n3ccc(C)n3)C2=O)cc1 (centres undefined),nt,i,i,i,nt
Cc1ccc(-n2nc3c(c2NC(=O)c2c(-c4ccccc4Cl)noc2C)CSC3)cc1,i,i,i,i,72
CC(C(=O)N1CCc2ccccc21)n1cccc1 (centres undefined),i,i,i,i,i
O=C(c1ccccc1)c1nc2ccccc2n(CCCn2c(=O)c(C(=O)c3ccccc3)nc3ccccc32)c1=O,i,i,i,i,131.7
O=C(Cc1ccccc1)NCc1nc2ccccc2[nH]1,nt,i,i,i,nt
CCC(=O)Nc1cccc(NC(=O)CSc2nnc(C3CC3)n2C)c1,i,203.8,i,i,i
Cc1ccc(NS(=O)(=O)c2ccc(N3C(=O)CCC3=O)cc2)cc1,i,nt,nt,nt,i
Cn1c2ccccc2c2nnc(SCN3C(=O)c4ccccc4C3=O)nc21,i,i,i,i,i
Cn1nc(CC(=O)Nc2ncc(Br)s2)c2ccccc2c1=O,nt,i,50,i,nt
O=c1oc2c(O)c(O)cc3c(=O)oc4c(O)c(O)cc1c4c23,nt,i,98[fluorescence artefact?],94[fluorescence artefact?],nt
CCN(CC)C(=O)C(C)OC(=O)COc1ccc(Cl)cc1C (centres undefined),i,i,i,i,i
Cc1cc(-c2nn3c(-c4ccccc4)nnc3s2)c2ccccc2n1,i,i,i,73,i
COc1ccc(-n2nc(C(=O)Nc3ccc(OC)c(OC)c3)c3c4ccccc4n(C)c3c2=O)cc1,i,i,i,57,i
COc1cccc(-c2cc(C(=O)Nc3cc(C)on3)no2)c1,i,428[fluorescence artefact?],i,i,i
COc1cc(NC(=O)c2cc3c(C)nc4ccccc4c3o2)cc(OC)c1OC,i,i,i,i,i
Cc1oc(C(C)(C)C)cc1C(=O)N1CCCC1C(=O)O (centres undefined),nt,i,i,i,nt
CC1CCCC(C)N1C(=O)COc1ccc(-c2nnco2)cc1 (centres undefined),i,i,i,i,i
SMILES,Mac1 fbg inh,ERa coact pot,ERb SRC1 inh,ERa SRC1 inh,Mac1 fbg enh
Cn1c(=O)c2c(SCc3c(F)cccc3Cl)nc(CC(C)(C)C)nc2n(C)c1=O,i,i,i,i,i
CCN(CC)C(=O)C(=O)c1cccn1-c1cccc(-n2cccc2C(=O)C(=O)N(CC)CC)c1C#N,i,i,i,i,i
COCC(=O)Nc1c(C(=O)Nc2ccccc2OC)oc2ccccc12,i,213[fluorescence artefact?],i,i,i
CCC(=O)Oc1ccc(C(CC)C(CC)c2ccc(OC(=O)CC)cc2)cc1 (centres undefined),nt,577,i,i,nt
CCOc1ncccc1C(=O)OCC(=O)Nc1cc(C(=O)OC)ccc1C(=O)OC,i,372[fluorescence artefact?],i,i,i
CCC(C)(C)NC(=O)/C=C/c1cccs1,i,nt,nt,nt,i
CCN(CC)c1nc(OC)nc(-n2nnc(C(C)=O)c2C)n1,i,i,i,i,i
N#Cc1ccsc1NC(=O)CN1CCCCCC1,i,nt,nt,nt,i
Cc1c(C)c2cc(Cl)c(O)c(CN(C)C)c2oc1=O,i,i,i,i,i
CN(Cc1ccccc1)c1ccc(C(=O)O)cc1[N+](=O)[O-],i,nt,nt,nt,i
COc1cccc(S(=O)(=O)NCc2ccc(C(=O)Nc3cccc(Cl)c3)cc2)c1,55,nt,nt,nt,i
O=C(COc1ccc(S(=O)(=O)NC2CCCCC2)cc1Cl)N1CCN(c2ccccc2)CC1,i,i,i,i,i
N#Cc1ccc(-c2ccc3c(c2)OCO3)nc1SCC(=O)OCc1ccccc1,i,246[fluorescence artefact?],i,i,i
CCOCC(=O)Nc1c(C(=O)Nc2ccc(OC)cc2OC)oc2ccccc12,i,i,i,i,i
Cc1ccc(-c2nnc(SCC(=O)Nc3ccccc3N3CCOCC3)o2)cc1,i,i,i,i,i
CSc1ncc2c(n1)-c1cc(C)ccc1SC2,i,i,i,97,i
CC1=NN(c2cccc(C(=O)O)c2)C(=O)/C1=C\C=C\c1ccco1,nt,i,89[fluorescence artefact?],83[fluorescence artefact?],nt
CC(C)c1ccc(CNc2ccc(N3CCOCC3)cc2)cc1,i,530[fluorescence artefact?],i,i,i
O=C(Cc1cnn(-c2ccccc2)c1)c1ccc(O)c(O)c1O,i,i,85[fluorescence artefact?],78[fluorescence artefact?],i
FC(F)(F)c1cccnc1N1CCN(c2ncnc3nc[nH]c23)CC1,i,i,i,56.0[fluorescence artefact?],i
CC1CC(C)(C)NCc2ccccc21 (centres undefined),i,i,88[fluorescence artefact?],i,i
Cc1cc(NC(=O)CSc2ccc3nnc(-c4ccc(Cl)cc4)n3n2)no1,i,i,i,i,i
Cc1nn(-c2ccc(F)cc2)c2nc(N)c(C#N)c(-c3cccs3)c12,nt,243[fluorescence artefact?],i,i,nt
COc1ccc2[nH]c(=O)c(CN(C3CCCCC3)C(c3nnnn3Cc3ccco3)C(C)C)cc2c1 (centres undefined),i,201,i,i,i
CC1(C)C2CC=C(/C=N/NC(=O)c3ccc(O)cc3)C1C2 (centres undefined),i,nt,nt,nt,i
SMILES,Mac1 fbg inh,ERa coact pot,ERb SRC1 inh,ERa SRC1 inh,Mac1 fbg enh
Cn1c(=O)[nH]c(=O)c2c1nc(CN1CCN(c3ccc(F)cc3)CC1)n2CCc1ccccc1,nt,399[fluorescence artefact?],i,i,nt
Cn1c(=O)c(C(=O)Nc2ccccn2)c(O)c2ccccc21,i,286[fluorescence artefact?],i,i,i
COCCOC(=O)c1[nH]c2c(c1C)C(=O)CC(c1ccco1)C2 (centres undefined),i,i,i,51,i
COCCN(Cc1ccccc1)P(=O)(O)c1ccccc1OCC(=O)O,i,262[fluorescence artefact?],i,i,i
CN(C)c1ccc(N=Cc2ccco2)cc1,i,i,70.1,i,i
Cc1oc(-c2ccccc2F)nc1CS(=O)(=O)CC(=O)NCc1ccco1,i,i,91[fluorescence artefact?],91[fluorescence artefact?],i
Cn1c(=O)c(C(=O)Nc2cnccn2)c(O)c2ccccc21,i,i,i,i,i
Cn1c(SCC(=O)Nc2cccc(Br)c2)nnc1-c1cc2ccccc2o1,i,631.4[fluorescence artefact?],i,i,i
COc1cc2c(cc1OC)C(=O)CC(C)S2 (centres undefined),i,nt,nt,nt,i
Cc1cc2cc(CNC(=O)c3ccc(S(=O)(=O)N4CCCC4)cc3)ccc2n1C,i,293.0[fluorescence artefact?],i,i,i
O=C(/C=C/c1cc([N+](=O)[O-])ccc1OC(F)F)Nc1cccc(OC(F)F)c1,i,nt,nt,nt,i
